This note sets out measurements from PubChem BioAssay AID556 (SRMLSC, 2006).

The assay has as its system diphosphomevalonate decarboxylase (Streptococcus pneumoniae D39). Briefly: diphosphomevalonate decarboxylase activity blockers – biochemical, PK/LDH-coupled NADH fluorescence, primary screen (AID 556).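 On inhibition: kinetic rate of NADH fluorescence loss reporting ADP formed by the decarboxylase; 0% = full reaction rate with carrier and 100% = no-substrate background rate.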 The note with it: purified DPM-DC, at 10 µM.
[1] abbreviates: stronger effect = higher value unless noted.
Where [2] appears, read: measured here: pilot screen trials, stronger effect = higher value.

Hit rate of the full screen: of about 65,000 compounds, about 320 (0.49%) were called active.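 How the source made its calls: active means the 320 compounds with the highest percent inhibition in the single-dose primary screen, excluding strongly autofluorescent ones (cut at about 32% in these data); inactive means the rest, inconclusive results apart.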 The list comes from a sample in which actives are over-represented; it also holds similar structures and randomly drawn compounds.

In the case of `Cc1ccc(OS(=O)Nc2cccc3nccnc23)cc1` (stereo not drawn), under setting [1], the inhibition result was “inactive”.

Take `CCCCSc1nnc(-c2ccc(NC(=O)CC)cc2)n1C`: the inhibition under setting [1] is 6% (inactive).

For `CC1CCc2sc3nc(N4CCN(CCO)CC4)n4ncnc4c3c2C1` (stereo not drawn), the inhibition result under setting [1] was “inactive”.

As for `N#Cc1c2c(c(N3CCN(CCO)CC3)n3c1nc1ccccc13)CCCC2`, the inhibition entry under setting [1] is “inactive”.

As for `CCC(=O)N(Cc1cc2cc(OC)ccc2[nH]c1=O)c1ccccc1C`, the inhibition under setting [1] is 16% (inactive).

For the compound `O=C(Cn1c(=O)n(Cc2ccco2)c(=O)c2ccccc21)NCC1CCCO1` (stereo not drawn), the inhibition entry under setting [1] was “inactive”.

In the case of `O=C(CSc1nc2ccccc2o1)N1CCN(c2ccc(Cl)cc2)CC1`, under setting [1], the inhibition is 0.5% [measured here: pilot screen trials, stronger effect = higher value] and the compound was called inactive.

In the case of `CC(CNC(=O)c1ccc(Br)o1)NC(=O)c1ccc(Br)o1` (stereo not drawn), the inhibition under setting [1] was 2% (inactive).

In the case of `CCc1nnc(NC(=O)c2cccs2)s1`, the inhibition under setting [1] was 5% (inactive).

On to `CCCn1c(SCC(=O)Nc2cccc(C(=O)OCC)c2)nnc1-c1ccoc1C`, for which the inhibition under setting [1] was 2% (inactive).

Turning to `CCC1=[N+]([O-])C(C)(/C(C)=N\O)N(O)C1(C)C` (stereo not drawn), the inhibition entry under setting [1] is “inactive”.

For `CN(c1nc2ccccc2n2c(-c3ccco3)nnc12)S(=O)(=O)c1ccccc1`, under setting [1], the inhibition is 48% (active).

On to `c1coc(-c2nc3nc4ccccc4n3nc2-c2ccco2)c1`, for which the inhibition under setting [1] is 4% (inactive).

For `CC(=O)Nc1ccc(S(=O)(=O)N2CCCC2C(=O)O)cc1` (stereo not drawn), the inhibition entry under setting [1] was “inactive”.

Consider `CCOc1cccc(-n2nnnc2-c2ccc(OC)cc2)c1`, for which, under setting [1], the inhibition is 4.5% [measured here: pilot screen trials, stronger effect = higher value] and the outcome was inactive.

`O=C(Cc1cccs1)N1CCCC(c2nc(-c3ccc(S(=O)(=O)N4CCCC4)cc3)no2)C1` (stereo not drawn): under setting [1], the inhibition result is “inactive”.

For `CCOC(=O)c1ccc(N2C(=O)CC(N3CCC(C(=O)OCC)CC3)C2=O)cc1` (stereo not drawn), the inhibition result under setting [1] was “inactive”.

Consider `O=C(NC12CC3CC(CC(C3)C1)C2)N1CCCC(CO)C1` (stereo not drawn), for which the inhibition result under setting [1] is “inactive”.

With `CC(=O)Oc1cc2c(C(=O)NCCN3CCOCC3)c(C)oc2c2ccccc12`, the inhibition entry under setting [1] is “inactive”.

On to `CN(C)c1ccc(NC(=O)c2ccncc2)c2ccccc12`, for which, under setting [1], the inhibition was 0% [measured here: pilot screen trials, stronger effect = higher value] and the outcome was inactive.

For `Cn1c(=O)[nH]c(=O)c2c1nc(CN1CCN(c3ccccc3F)CC1)n2CCc1ccccc1`, the inhibition entry under setting [1] was “inactive”.

In the case of `Cc1cc(C)n(C(=O)c2ccc(C)c(S(=O)(=O)N3CCOCC3)c2)n1`, the inhibition entry under setting [1] is “inactive”.

For the compound `Cc1cccc(C2c3c(n(C)c(=O)n(C)c3=O)N=C3c4ccccc4C(=O)C32)c1` (stereo not drawn), the inhibition reads like this: (stronger effect = higher value) 4% (inactive); under setting [2], 1%.

Consider `COc1ccc(-c2c3c(=O)n(C)c(=O)n(C)c3cn2NC(C)=O)cc1`, for which, under setting [1], the inhibition is 20% (inactive).

As for `COc1ccc(C2C3=C(OC(C)=O)c4ccccc4C3=Nc3c2c(=O)n(C)c(=O)n3C)cc1` (stereo not drawn), the inhibition runs as follows: (stronger effect = higher value) 70% (active); under setting [2], 3.5%.

As for `O=C(O)c1cc(S(=O)(=O)N2CCCCCC2)c(Cl)cc1Cl`, under setting [1], the inhibition result was “inactive”.

As for `COc1ccccc1N1CCN(C(=O)c2ccc(S(=O)(=O)N3CCCCC3)cc2)CC1`, the inhibition result under setting [1] is “inactive”.

For the compound `COC(=O)c1cccc(NC(=O)CN2CCC(NC(=O)c3cc(OC)c(OC)c(OC)c3)CC2)c1`, the inhibition entry under setting [1] was “inactive”.

For the compound `O=C(Nc1cccc2cccnc12)c1cccc(N2C(=O)CCC2=O)c1`, under setting [1], the inhibition is 3% (inactive).

As to `C=C(C)CSc1nc(N)c2c3c(sc2n1)CCC3`, the inhibition under setting [1] was 6% (inactive).

On to `COc1cc(Cl)c(C)cc1NC(=O)CSc1nnc(-c2cccnc2)n1Cc1ccco1`, for which, under setting [1], the inhibition entry is “inactive”.

Regarding `O=C(Nc1ccccc1F)c1cc(S(=O)(=O)N2CCCCC2)cs1`, the inhibition result under setting [1] is “inactive”.

On to `COc1ccc(-c2c(C)nn3c(N4CCC(C(=O)N5CCCCC5)CC4)cc(C)nc23)cc1OC`, for which the inhibition result under setting [1] is “inactive”.

Regarding `CCCS(=O)(=O)Nc1c(C(=O)O)[nH]c2ccccc12`, under setting [1], the inhibition is 8% [measured here: pilot screen trials, stronger effect = higher value] and the compound was classed as inactive.

For `Cc1ccc(C)c(N2CCN(C(=O)CCCCn3c(=O)[nH]c4ccccc4c3=O)CC2)c1`, under setting [1], the inhibition result was “inactive”.

Consider `COc1ccc(C(C)=O)cc1COC(=O)Cn1cnc2ccccc2c1=O`, for which the inhibition result under setting [1] was “inactive”.

Regarding `O=S(=O)(c1ccc(F)cc1)N1CCN(Cc2ccccc2C(F)(F)F)CC1`, the inhibition result under setting [1] was “inactive”.

With `CCOc1c(N2CCCCC2)c(=O)c1=O`, under setting [1], the inhibition entry was “inactive”.

As to `O=C(CSCc1cccs1)N1CCCC1`, under setting [1], the inhibition is 0% [measured here: pilot screen trials, stronger effect = higher value] and the call was inactive.

As for `Cc1c2cn[nH]c(=O)c2c(C)n1Cc1ccc(F)cc1`, the inhibition result under setting [1] is “inactive”.

As to `CCS(=O)(=O)n1nc(-c2ccccc2)nc1SCc1ccccc1`, the inhibition entry under setting [1] was “inactive”.

Take `CC1=C(C(=O)Nc2ccccc2)C(c2cccs2)C(C#N)=C(SCC#N)N1` (stereo not drawn): the inhibition by setting is: (stronger effect = higher value) 1% (inactive); under setting [2], 3%.

On to `CC1CCCN(Cc2nc3c(c(=O)n(C)c(=O)n3C)n2CC(=O)c2ccccc2)C1` (stereo not drawn), for which the inhibition result under setting [1] is “inactive”.

Turning to `Cc1cc(Nc2cccc(F)c2)n2ncnc2n1`, the inhibition entry under setting [1] is “inactive”.

As to `Cc1cc(C)c(C#N)c(SCc2[nH]nc3c2C(c2ccccc2)C(C#N)=C(N)O3)n1` (stereo not drawn), under setting [1], the inhibition was 0% [measured here: pilot screen trials, stronger effect = higher value] and the result was inactive.

With `CC(C[N+](C)(C)C)OC(N)=O` (stereo not drawn), the inhibition (stronger effect = higher value) was 1% (inactive) and the inhibition under setting [2] was determined as 0%.

Consider `CCOC(=O)CSC1=C(C#N)C(c2ccco2)C(C(=O)OCc2ccccc2)=C(C)N1` (stereo not drawn), for which the inhibition under setting [1] was 11% (inactive).

In the case of `NC(=O)c1ccccc1NC(=O)c1ccccc1F`, the inhibition entry under setting [1] is “inactive”.

As for `Cc1nc2ncnn2c(C)c1CCC(=O)N1CCN(C(=O)c2ccco2)CC1`, the inhibition entry under setting [1] is “inactive”.

As to `O=C(c1ccccc1)c1ccc(OC(=O)N2CCCC2)cc1`, the inhibition result under setting [1] was “inactive”.

Take `COC(=O)c1ccccc1NC(=O)Cn1nc(C(F)(F)F)c2c1CCC2`: the inhibition entry under setting [1] was “inactive”.

For the compound `CCN=C1SC(CC(=O)Nc2ccc(C)cc2)C(=O)N1CC` (stereo not drawn), the inhibition entry under setting [1] was “inactive”.

For the compound `Cc1ccccc1Nc1nnc(C)c(=O)[nH]1`, under setting [1], the inhibition is 2% (inactive).

On to `CCSc1nc2c(c(=O)[nH]1)C(c1cccnc1)C(C(=O)OC(C)C)=C(C)N2` (stereo not drawn), for which, under setting [1], the inhibition was 0% [measured here: pilot screen trials, stronger effect = higher value] and the compound was classed as inactive.

For `COc1ccc(NC(=O)CCNC(=O)Cn2ccc3ccccc3c2=O)c(OC)c1`, under setting [1], the inhibition was 1.5% [measured here: pilot screen trials, stronger effect = higher value] and the compound was classed as inactive.

`CCOC(=O)CSc1nnc(NC(=O)c2cccc(S(=O)(=O)N3CCCC3)c2)s1`: the inhibition result under setting [1] is “inactive”.
